Source: PubChem (The Scripps Research Institute Molecular Screening Center)
GPR151 ag: activators of human GPR151, primary screen, cell-based, PathHunter beta-arrestin, luminescence. PathHunter beta-arrestin GPR151 cells. activation, % at 11.2 µM. 1% of 650,000 active. AID 1508602, 2020; in the data active = activation above about 4.9%
TEAD-YAP inh: TEAD-YAP interaction inhibition, primary screen, TEAD-YAP interaction inhibitor project, luminescence, HEK-TIYL cells; inhibition, % at 9.12 µM; TEAD-Gal4/YAP UAS-luciferase luminescence; AID 1259422, 2018; 1.4% of 640,000 active; in the data active = inhibition above about 32%
MITF inh: MITF inhibitors, primary screen, biochemical, AlphaScreen, human | Microphthalmia-associated transcription factor (Homo sapiens), O75030 | AlphaScreen MITF homodimerization, bead proximity signal | inhibition, % at 2.6 µM | 0.91% of 650,000 active | AID 1259374, 2018; in the data active = inhibition above about 50%
FBW7 activator: FBW7 E3 ligase activators, primary screen, biochemical, AlphaScreen, human; F-box/WD repeat-containing protein 7 (Homo sapiens), Q969H0; AlphaScreen FBW7–phospho-cyclin E peptide binding, activator screen; normalized activity (activation), % at 26.1 µM; 0.13% of 650,000 active; in the data active = normalized activity above about 1.9%;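 also: purified mutant Fbw7 with reduced substrate affinity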
MITF inh conf: MITF inhibitors, retest of hits, confirmation, biochemical, AlphaScreen, triplicate. shares compounds with MITF inh. AlphaScreen MITF homodimerization, biotin/His-MITF beads. inhibition, % at 2.6 µM. 16% of 4,700 active;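 active = inhibition above a cutoff derived from the DMSO control wells, cut at about 28% in these data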;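 also: inhibitors lower the bead chemiluminescence by keeping MITF from dimerizing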
AlphaScreen intf2: AlphaScreen optical interference compounds, counter-screen for MITF inhibitor project, biochemical, triplicate. shares compounds with MITF inh. 7.6% of 4,700 active. LysRS AlphaScreen counterscreen, signal interference. inhibition, % at 2.6 µM;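 active = inhibition above a cutoff derived from the DMSO control wells, cut at about 30% in these data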
Each line names hits and unclear results; the compound was inactive in the other large screens (follow-up assays come after a bar, where shown). Only some compounds are listed: those with a hit (about 3.5% of all), similar ones and a draw of the others.

Cc1ccc(Oc2ccc(NC(=O)C3C4CC5OC(=O)C3C5C4)cc2)cc1 (configuration not stated)	none
Brc1ccccc1OCCCCN1CCNCC1	MITF inh 51.3 | MITF inh conf inactive | AlphaScreen intf2 inactive
O=C(COc1ccc(Br)cc1)NCc1nc(-c2ccc(Cl)cc2)no1	MITF inh 56.3 | MITF inh conf inactive | AlphaScreen intf2 inactive
O=C(Cc1ccccc1)Nn1c(SCC(=O)c2ccc(F)cc2)nc2ccccc2c1=O	none
COc1cc(OC)cc(C(=O)Nc2ccc(-c3nnc4n3CCCCC4)cc2)c1	none
CC(=O)c1c(C)[nH]c(C(=O)OCC(=O)Nc2ccc(C)c(Cl)c2)c1C	none
CCCNc1nc(-c2cccs2)nc2c1ncn2-c1ccsc1	none
CC#C[C@]1(O)CCC2C3CCC4=CC(=O)CCC4=C3[C@@H](c3ccc(N(C)C)cc3)C[C@@]21C (some centres not stated)	none
O=C(CN1CCCCC1)N1N=C(c2c(-c3ccccc3)c3cc(Br)ccc3[nH]c2=O)CC1c1ccc(Br)cc1 (configuration not stated)	none
O=C(c1cccnc1)N1CCN(Cc2cccc3ccccc23)CC1	MITF inh 51 | MITF inh conf inactive | AlphaScreen intf2 inactive
CC(C)(CNC(=O)CC1C(=O)NCCN1Cc1ccc(F)cc1)N1CCOCC1 (configuration not stated)	none
c1ccc(Oc2cccc(OCCOCCn3cncn3)c2)cc1	MITF inh 72 | MITF inh conf inactive | AlphaScreen intf2 inactive
CCOC(=O)/C(C#N)=C(/O)c1ccc(NC(=O)c2ccccc2Cl)cc1	none
COc1ccc(CNC(=O)/C=C/c2cccs2)cc1	none
C=CCN(CC=C)CC(O)CN(c1ccc(C)cc1)S(=O)(=O)c1ccc2ccccc2c1 (configuration not stated)	none
O=c1oc2ccc(Br)cc2cc1-c1csc(-c2ccc(Cl)cc2)n1	none
CCOc1cc(CN2CCN(CC3CC=CCC3)CC2)ccc1OC (configuration not stated)	MITF inh 69.7 | MITF inh conf inactive | AlphaScreen intf2 inactive
CCOC(=O)N1CCC(N2C(=O)c3ccccc3C2Nc2ccccc2C(=O)OC)CC1 (configuration not stated)	MITF inh 61.8 | MITF inh conf inactive | AlphaScreen intf2 inactive
Clc1cccc(CN2CCN(c3ncccn3)CC2)c1	none
OC(COc1ccccc1)CN1C2=NCCN2c2ccccc21 (configuration not stated)	none
COc1cc(NC(=O)c2nn3c(c2Cl)NC(c2ccccc2)CC3C(F)(F)F)cc([N+](=O)[O-])c1 (configuration not stated)	none
CCOc1ccc2nc(N3CCCN(C(=O)Nc4ccccc4F)CC3)c(C#N)cc2c1	none
O=C(c1cccc(-n2c(=S)[nH]c3cc(Cl)ccc3c2=O)c1)N1CCCC1	none
OC1CCN(Cc2ccccc2C(F)(F)F)CC1	none
c1ccc(-c2ccc(OCCN3CCNCC3)cc2)cc1	MITF inh 55.5 | MITF inh conf inactive | AlphaScreen intf2 inactive
CNc1oc(-c2ccco2)nc1S(=O)(=O)c1ccc(Br)cc1	MITF inh 74 | MITF inh conf inactive | AlphaScreen intf2 inactive
O=C(CCCc1ccccc1)Nc1cccc(N2CCC(NC3CCOCC3)CC2)c1	none
CC(=O)NCC(=O)OCC(=O)Nc1ccccc1[N+](=O)[O-]	none
CCOc1ccc(CN2CCN(Cc3cccc(OC)c3OC)CC2)cc1	MITF inh 79 | MITF inh conf inactive | AlphaScreen intf2 inactive
Cc1ccc(C)c(NNC(=O)C(=O)NNc2cc(C)ccc2C)c1	MITF inh 51 | MITF inh conf inactive | AlphaScreen intf2 inactive
COc1cc(C(=O)Oc2ccccc2N)cc(OC)c1OC	none
O=C1CCC(CCNCCOc2ccc(F)cc2)N1Cc1cccc(Cl)c1 (configuration not stated)	MITF inh 70.9 | MITF inh conf inactive | AlphaScreen intf2 inactive
COc1ccc(OC)c(CN2CCN(C/C=C/c3ccccc3)CC2)c1	MITF inh 81 | MITF inh conf inactive | AlphaScreen intf2 inactive
CN(Cc1ccccc1)Cc1ccccn1	MITF inh 54 | MITF inh conf inactive | AlphaScreen intf2 inactive
